Assay results as given in PubChem BioAssay AID1159580 (chemical genetic matrix, 2015).
About 2,000 (36%) of roughly 5,500 compounds were called active. Inconclusive results (about 18%) are left out. No stated cut-off is given here; in the data, active means normalized growth mostly below about 0.91 (no sharp cut-off); inconclusive means no clear call, values can overlap the other calls; inactive means mostly above about 0.92. The list shows a part of the results.

Experiment: chemical genetic growth profiling, strain panel (AID 1159580);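 further: tested at 20 µM; growth read once vehicle control cultures reached saturation at 30 °C; 1 = growth at the plate median or of vehicle wells; lower values mean less growth of the strain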
Settings: S. cerevisiae deletion strains, growth OD
[1] = locus YAL040C, strain CLN3, hits give low values
[2] = locus YCL061C, strain MRC1 (second series), hits give low values
[3] = locus YDR150W, strain NUM1, hits give low values
[4] = locus YDR363W, strain ESC2, hits give low values
[5] = locus YJR075W, strain HOC1, hits give low values
[6] = locus YMR263W, strain SAP30, hits give low values
[7] = locus YMR307W, strain GAS1, hits give low values
[8] = locus YNL175C, strain NOP13, hits give low values
[9] = locus YNL197C, strain WHI3, hits give low values
[10] = locus YNL224C, strain SQS1, hits give low values
[11] = locus YOR083W, strain WHI5 (second series), hits give low values

Measured: normalized growth

CC[C@@H]1C=C/C=C/C[C@H](C)[C@@H](O)[C@](C)(O)C(=O)[C@H](C)[C@@H](O)[C@H](C)C(=O)[C@H](C)[C@@H](O)[C@H](C)/C=C/C(=O)O[C@H]2[C@@H](C)[C@@H](CC1)O[C@@]1(CC[C@@H](C)[C@@H](C[C@H](C)O)O1)[C@@H]2C
active: locus YLR262C, strain YPT6 (second series), hits give low values 0.852 | locus YMR205C, strain PFK2, hits give low values 0.815 | locus YPL106C, strain sse1, hits give low values 0.807
inactive: locus YAL021C, strain ccr4, hits give low values 0.977 | locus YAL026C, strain drs2, hits give low values 1.01 | locus YAL030W, strain snc1, hits give low values 1 | locus YBL061C, strain skt5, hits give low values 1 | locus YBR009C, strain hhf1, hits give low values 0.985 | locus YBR023C, strain chs3, hits give low values 1 | locus YBR171W, strain sec66, hits give low values 1.01 | locus YBR231C, strain swc5, hits give low values 1 | locus YBR279W, strain paf1, hits give low values 0.982 | locus YCL011C, strain gbp2, hits give low values 1.02 | locus YCL016C, strain dcc1, hits give low values 1.02 | locus YCL061C, strain MRC1, hits give low values 1.01 | locus YCL069W, strain vba3, hits give low values 1.01 | locus YCR088W, strain abp1, hits give low values 1.02 | locus YDL005C, strain med2, hits give low values 1 | locus YDL040C, strain nat1, hits give low values 1.01 | locus YDR001C, strain nth1, hits give low values 1.01 | locus YDR069C, strain doa4, hits give low values 0.997 | locus YDR137W, strain rgp1, hits give low values 0.899 | locus YDR159W, strain sac3, hits give low values 0.953 | locus YDR195W, strain ref2 0.999 | locus YDR297W, strain sur2, hits give low values 1.01 | locus YDR334W, strain swr1, hits give low values 1.02 | locus YDR335W, strain msn5, hits give low values 1.01 | locus YDR392W, strain spt3, hits give low values 0.958 | locus YEL003W, strain gim4, hits give low values 1.01 | locus YEL037C, strain rad23, hits give low values 1.02 | locus YEL061C, strain CIN8 (second series), hits give low values 1.01 | locus YER015W, strain faa2, hits give low values 0.997 | locus YER016W, strain bim1, hits give low values 1.01 | locus YER111C, strain swi4, hits give low values 1.01 | locus YER155C, strain BEM2 (second series), hits give low values 1.03 | locus YFR010W, strain ubp6, hits give low values 1 | locus YGL167C, strain pmr1, hits give low values 1.01 | locus YGL173C, strain kem1, hits give low values 0.996 | locus YGL227W, strain vid30, hits give low values 1.01 | locus YGL240W, strain doc1, hits give low values 1.01 | locus YGL253W, strain hxk2, hits give low values 0.927 | locus YHR013C, strain ard1, hits give low values 0.967 | locus YHR027C, strain rpn1, hits give low values 1 | locus YHR142W, strain chs7, hits give low values 1.03 | locus YJL092W, strain hpr5, hits give low values 1.01 | locus YJL095W, strain BCK1 (second series), hits give low values 1.02 | locus YJL115W, strain asf1, hits give low values 1.01 | locus YJL129C, strain trk1, hits give low values 0.967 | locus YJL154C, strain vps35, hits give low values 1.01 | locus YJL164C, strain tpk1, hits give low values 0.987 | locus YJL166W, strain qcr8, hits give low values 1.01 | locus YJL187C, strain SWE1, hits give low values 1.01 | locus YKL160W, strain elf1, hits give low values 0.997 | locus YKR026C, strain gcn3, hits give low values 0.99 | locus YKR091W, strain srl3, hits give low values 1.01 | locus YLL001W, strain dnm1, hits give low values 0.984 | locus YLL026W, hits give low values 1.01 | locus YLL041C, strain sdh2, hits give low values 1.01 | locus YLR027C, strain aat2, hits give low values 0.995 | locus YLR221C, strain rsa3, hits give low values 1.02 | locus YLR258W, strain gsy2, hits give low values 0.997 | locus YLR320W, strain mms22, hits give low values 0.984 | locus YLR342W, strain FKS1, hits give low values 1 | locus YLR357W, strain rsc2, hits give low values 1.03 | locus YLR370C, strain arc18, hits give low values 0.994 | locus YLR384C, strain iki3, hits give low values 0.999 | locus YML120C, strain ndi1, hits give low values 0.995 | locus YMR058W, strain fet3, hits give low values 1.02 | locus YMR125W, strain sto1, hits give low values 1.04 | locus YMR129W, hits give low values 0.999 | locus YMR231W, strain pep5, hits give low values 1 | locus YNL071W, strain lat1, hits give low values 1.01 | locus YNL209W, strain ssb2, hits give low values 0.997 | locus YNL248C, strain rpa49, hits give low values 1.01 | locus YNL322C, strain KRE1 (second series), hits give low values 1.02 | locus YNR049C, strain mso1, hits give low values 1.02 | locus YOR001W, strain rrp6, hits give low values 0.999 | locus YOR070C, strain gyp1, hits give low values 1 | locus YOR080W, strain dia2, hits give low values 1.01 | locus YOR083W, strain WHI5, hits give low values 1 | locus YOR106W, strain vam3, hits give low values 0.99 | locus YOR265W, strain rbl2, hits give low values 1 | locus YOR270C, strain vph1, hits give low values 0.914 | locus YOR290C, strain snf2, hits give low values 0.966 | locus YPL051W, strain arl3, hits give low values 1.01 | locus YPL078C, strain atp4, hits give low values 1.02 | locus YPL240C, strain hsp82, hits give low values 0.989

CC[C@@H]1C=C/C=C/C[C@H](C)[C@@H](O)[C@](C)(O)C(=O)[C@H](C)[C@@H](O)[C@H](C)C(=O)[C@H](C)[C@@H](O)[C@H](C)/C=C/C(=O)O[C@H]2[C@@H](C)[C@@H](CC1)O[C@@]1(CC[C@@H](C)[C@@H](CC(C)O)O1)[C@@H]2C (stereo partly specified)
active: [7] 0.911
inactive: [1] 0.989 | [2] 1.01 | [3] 1 | [4] 0.961 | locus YER002W, strain NOP16, hits give low values 0.945 | [5] 0.973 | [6] 1.02 | locus YNL128W, strain TEP1, hits give low values 0.96 | [8] 0.969 | [9] 0.99 | [10] 0.993 | [11] 0.971 | locus YPL055C, strain LGE1, hits give low values 0.936

C[N+](C)(C)CCC(=O)c1cccc2ccccc12
active: [1] 0.095 | [5] 0.813 | [7] 0.775 | locus YNL153C, strain GIM3, hits give low values 0.104 | [8] 0.0891 | [10] 0.0743 | [11] 0.231
inactive: [2] 0.951 | [3] 0.972 | [4] 0.962 | locus YGR078C, strain PAC10, hits give low values 0.989 | [6] 0.99 | [9] 0.93 | locus YPL241C, strain CIN2, hits give low values 1

COc1cccc(C2CCN(C(=O)c3cccc4ccccc34)CC2)c1
inactive: locus YAR019C, strain CDC15, hits give low values 0.996 | locus YBL105C, strain PKC1, hits give low values 0.988 | locus YBR135W, strain CKS1, hits give low values 0.982 | locus YBR136W, strain MEC1, hits give low values 0.981 | locus YBR160W, strain CDC28, hits give low values 0.991 | locus YDL017W, strain CDC7, hits give low values 0.99 | locus YDL028C, strain MPS1, hits give low values 0.993 | locus YDL101C, strain DUN1, hits give low values 0.982 | locus YDL108W, strain KIN28, hits give low values 0.987 | locus YDL132W, strain cdc53, hits give low values 0.993 | locus YDL214C, strain PRR2, hits give low values 0.866 | locus YDR052C, strain DBF4, hits give low values 0.99 | locus YDR054C, strain cdc34, hits give low values 0.988 | locus YDR226W, strain ADK1, hits give low values 0.988 | locus YDR477W, strain SNF1, hits give low values 0.923 | locus YER123W, strain YCK3, hits give low values 0.828 | locus YER133W, strain GLC7, hits give low values 0.899 | locus YFL009W, strain cdc4, hits give low values 0.992 | locus YFL029C, strain CAK1, hits give low values 0.99 | locus YFR003C, strain YPI1, hits give low values 0.987 | locus YFR019W, strain FAB1, hits give low values 0.89 | locus YFR028C, strain CDC14, hits give low values 0.99 | locus YGR040W, strain KSS1, hits give low values 0.904 | locus YGR052W, strain FMP48, hits give low values 0.958 | locus YGR092W, strain DBF2, hits give low values 0.903 | locus YHR030C, strain SLT2, hits give low values 1 | locus YHR079C, strain IRE1, hits give low values 0.967 | locus YHR082C, strain KSP1, hits give low values 0.946 | locus YHR205W, strain SCH9, hits give low values 0.907 | locus YIL147C, strain SLN1, hits give low values 0.987 | locus YJL095W, strain BCK1, hits give low values 0.973 | locus YJL128C, strain PBS2, hits give low values 0.935 | locus YJL157C, strain FAR1, hits give low values 0.886 | locus YJR016C, strain ILV3, hits give low values 0.99 | locus YJR066W, strain TOR1 (second series), hits give low values 0.882 | locus YJR066W, strain TOR1, hits give low values 0.948 | locus YKL048C, strain ELM1, hits give low values 0.919 | locus YKL067W, strain YNK1, hits give low values 0.907 | locus YKL101W, strain HSL1, hits give low values 0.882 | locus YKL193C, strain SDS22, hits give low values 0.991 | locus YKL203C, strain TOR2, hits give low values 0.978 | locus YLR113W, strain HOG1, hits give low values 0.91 | locus YLR133W, strain CKI1, hits give low values 0.94 | locus YLR403W, strain SFP1, hits give low values 0.922 | locus YML070W, strain DAK1, hits give low values 0.859 | locus YMR001C, strain CDC5, hits give low values 0.987 | locus YMR205C, strain PFK2 (second series), hits give low values 0.914 | locus YMR277W, strain FCP1, hits give low values 0.995 | locus YNL006W, strain LST8, hits give low values 0.987 | locus YNL020C, strain ARK1, hits give low values 0.9 | locus YNL161W, strain CBK1, hits give low values 0.992 | locus YNL183C, strain NPR1, hits give low values 0.963 | locus YNL207W, strain RIO2, hits give low values 0.997 | locus YNL222W, strain SSU72, hits give low values 0.994 | locus YNL307C, strain MCK1 (second series), hits give low values 0.903 | locus YOL078W, strain AVO1, hits give low values 0.997 | locus YOL136C, strain PFK27, hits give low values 0.898 | locus YOR061W, strain CKA2, hits give low values 0.877 | locus YOR119C, strain RIO1, hits give low values 0.954 | locus YOR231W, strain MKK1, hits give low values 0.935 | locus YOR329C, strain SCD5, hits give low values 0.991 | locus YPL031C, strain PHO85, hits give low values 0.913 | locus YPL153C, strain RAD53, hits give low values 0.899 | locus YPL204W, strain HRR25, hits give low values 0.923 | locus YPL209C, strain IPL1, hits give low values 0.992 | locus YPL256C, strain CLN2, hits give low values 0.942 | locus YPR025C, strain CCL1, hits give low values 0.995 | locus YPR106W, strain ISR1, hits give low values 0.979 | locus YPR111W, strain DBF20, hits give low values 0.975 | strain NNK1, hits give low values 0.976 | strain TSCII, hits give low values 0.993
